Test results taken from PubChem BioAssay AID1159580 (chemical genetic matrix, 2015).
“And” between values parts separate entries of the source, which are not always exact repeats. Equal values may be shown once. In all, about 5,500 compounds went through this assay and about 2,000 (36%) were called active. Not shown: some 18% with an inconclusive outcome. Cut-off read from the data, not from the text of the source: active = normalized growth mostly below about 0.91 (no sharp cut-off); inconclusive = no clear call, values can overlap the other calls; inactive = mostly above about 0.92. Some of the results follow. More than one record can exist for a structure, and the calls need not agree.

Test: chemical genetic growth profiling, strain panel (AID 1159580);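 note: tested at 20 µM; growth read once vehicle control cultures reached saturation at 30 °C; 1 = growth at the plate median or of vehicle wells; lower values mean less growth of the strain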
Details: growth OD

CN(C)CCCN1c2ccccc2Sc2ccc(C(F)(F)F)cc21
normalized growth (S. cerevisiae deletion strains, locus YJR066W, strain TOR1, stronger effect = lower value): 0.981 (inactive)
normalized growth (S. cerevisiae deletion strains, locus YJR075W, strain HOC1, stronger effect = lower value): 1.01 (inactive)
normalized growth (S. cerevisiae deletion strains, locus YKL009W, strain mrt4, stronger effect = lower value): 0.944 (inactive)
normalized growth (S. cerevisiae deletion strains, locus YKL068W, stronger effect = lower value): 0.991 (inactive)
normalized growth (S. cerevisiae deletion strains, locus YKL085W, strain MDH1 (second series), stronger effect = lower value): 0.994 (inactive)
normalized growth (S. cerevisiae deletion strains, locus YKL085W, strain MDH1, stronger effect = lower value): 0.994 (inactive)
normalized growth (S. cerevisiae deletion strains, locus YKL160W, strain elf1, stronger effect = lower value): 0.997 (inactive)
normalized growth (S. cerevisiae deletion strains, locus YKL190W, strain CNB1, stronger effect = lower value): 0.995 (inactive)
normalized growth (S. cerevisiae deletion strains, locus YKR001C, strain vps1, stronger effect = lower value): 0.978 (inactive)
normalized growth (S. cerevisiae deletion strains, locus YKR026C, strain gcn3, stronger effect = lower value): 1.02 (inactive)
normalized growth (S. cerevisiae deletion strains, locus YKR091W, strain srl3, stronger effect = lower value): 1.02 (inactive)
normalized growth (S. cerevisiae deletion strains, locus YLL001W, strain dnm1, stronger effect = lower value): 1 (inactive)
normalized growth (S. cerevisiae deletion strains, locus YLL026W, stronger effect = lower value): 1 (inactive)
normalized growth (S. cerevisiae deletion strains, locus YLL041C, strain sdh2, stronger effect = lower value): 1.01 (inactive)
normalized growth (S. cerevisiae deletion strains, locus YLR027C, strain aat2, stronger effect = lower value): 0.992 (inactive)
normalized growth (S. cerevisiae deletion strains, locus YLR039C, strain RIC1, stronger effect = lower value): 0.901 (inactive)
normalized growth (S. cerevisiae deletion strains, locus YLR058C, strain SHM2, stronger effect = lower value): 0.977 (inactive)
normalized growth (S. cerevisiae deletion strains, locus YLR102C, strain apc9, stronger effect = lower value): 0.979 (inactive)
normalized growth (S. cerevisiae deletion strains, locus YLR113W, strain HOG1, stronger effect = lower value): 0.979 (inactive)
normalized growth (S. cerevisiae deletion strains, locus YLR221C, strain rsa3, stronger effect = lower value): 0.977 (inactive)
normalized growth (S. cerevisiae deletion strains, locus YLR258W, strain gsy2, stronger effect = lower value): 0.989 (inactive)
normalized growth (S. cerevisiae deletion strains, locus YLR262C, strain YPT6 (second series), stronger effect = lower value): 1.16 [resistant] (active)
normalized growth (S. cerevisiae deletion strains, locus YLR262C, strain YPT6, stronger effect = lower value): 0.87 (inactive)
normalized growth (S. cerevisiae deletion strains, locus YLR268W, strain sec22, stronger effect = lower value): 1.05 (inactive)
normalized growth (S. cerevisiae deletion strains, locus YLR320W, strain mms22, stronger effect = lower value): 1.06 (inactive)
normalized growth (S. cerevisiae deletion strains, locus YLR330W, strain CHS5, stronger effect = lower value): 0.989 (inactive)
normalized growth (S. cerevisiae deletion strains, locus YLR342W, strain FKS1 (second series), stronger effect = lower value): 1 (inactive)
normalized growth (S. cerevisiae deletion strains, locus YLR342W, strain FKS1, stronger effect = lower value): 1.02 (inactive)
normalized growth (S. cerevisiae deletion strains, locus YLR357W, strain rsc2, stronger effect = lower value): 1.02 (inactive)
normalized growth (S. cerevisiae deletion strains, locus YLR370C, strain arc18, stronger effect = lower value): 1 (inactive)
normalized growth (S. cerevisiae deletion strains, locus YLR371W, strain rom2, stronger effect = lower value): 0.955 (inactive)
normalized growth (S. cerevisiae deletion strains, locus YLR384C, strain iki3, stronger effect = lower value): 1.01 (inactive)
normalized growth (S. cerevisiae deletion strains, locus YLR418C, strain cdc73, stronger effect = lower value): 0.958 (inactive)
normalized growth (S. cerevisiae deletion strains, locus YML016C, strain PPZ1, stronger effect = lower value): 0.994 (inactive)
normalized growth (S. cerevisiae deletion strains, locus YML032C, strain rad52, stronger effect = lower value): 0.989 (inactive)
normalized growth (S. cerevisiae deletion strains, locus YML120C, strain ndi1, stronger effect = lower value): 0.97 (inactive)
normalized growth (S. cerevisiae deletion strains, locus YML124C, strain tub3, stronger effect = lower value): 0.976 (inactive)
normalized growth (S. cerevisiae deletion strains, locus YMR058W, strain fet3, stronger effect = lower value): 0.999 (inactive)
normalized growth (S. cerevisiae deletion strains, locus YMR078C, strain ctf18, stronger effect = lower value): 0.961 (inactive)
normalized growth (S. cerevisiae deletion strains, locus YMR125W, strain sto1, stronger effect = lower value): 0.992 (inactive)
normalized growth (S. cerevisiae deletion strains, locus YMR129W, stronger effect = lower value): 1.02 (inactive)
normalized growth (S. cerevisiae deletion strains, locus YMR205C, strain PFK2, stronger effect = lower value): 1.01 (inactive)
normalized growth (S. cerevisiae deletion strains, locus YMR223W, strain ubp8, stronger effect = lower value): 0.969 (inactive)
normalized growth (S. cerevisiae deletion strains, locus YMR263W, strain SAP30, stronger effect = lower value): 0.988 (inactive) and 0.998 (inactive)
normalized growth (S. cerevisiae deletion strains, locus YMR307W, strain GAS1, stronger effect = lower value): 1.05 (inactive) and 1.01 (inactive)
normalized growth (S. cerevisiae deletion strains, locus YNL067W, strain RPL9B, stronger effect = lower value): 1.01 (inactive)
normalized growth (S. cerevisiae deletion strains, locus YNL071W, strain lat1, stronger effect = lower value): 1.01 (inactive)
normalized growth (S. cerevisiae deletion strains, locus YNL128W, strain TEP1, stronger effect = lower value): 0.968 (inactive) and 1.11 [resistant] (active)
normalized growth (S. cerevisiae deletion strains, locus YNL153C, strain GIM3, stronger effect = lower value): 1.01 (inactive)
normalized growth (S. cerevisiae deletion strains, locus YNL175C, strain NOP13, stronger effect = lower value): 1.01 (inactive)
normalized growth (S. cerevisiae deletion strains, locus YNL183C, strain NPR1, stronger effect = lower value): 0.962 (inactive)
normalized growth (S. cerevisiae deletion strains, locus YNL197C, strain WHI3, stronger effect = lower value): 1.03 (inactive)
normalized growth (S. cerevisiae deletion strains, locus YNL209W, strain ssb2, stronger effect = lower value): 0.986 (inactive)
normalized growth (S. cerevisiae deletion strains, locus YNL224C, strain SQS1, stronger effect = lower value): 1.03 (inactive)
normalized growth (S. cerevisiae deletion strains, locus YNL233W, strain BNI4, stronger effect = lower value): 1.02 (inactive)
normalized growth (S. cerevisiae deletion strains, locus YNL248C, strain rpa49, stronger effect = lower value): 0.953 (inactive)
normalized growth (S. cerevisiae deletion strains, locus YNL250W, strain rad50, stronger effect = lower value): 0.963 (inactive)
normalized growth (S. cerevisiae deletion strains, locus YNL271C, strain bni1, stronger effect = lower value): 0.982 (inactive)
normalized growth (S. cerevisiae deletion strains, locus YNL298W, strain CLA4, stronger effect = lower value): 0.954 (inactive)
normalized growth (S. cerevisiae deletion strains, locus YNL307C, strain MCK1, stronger effect = lower value): 0.987 (inactive)
normalized growth (S. cerevisiae deletion strains, locus YNL322C, strain KRE1 (second series), stronger effect = lower value): 1.03 (inactive)
normalized growth (S. cerevisiae deletion strains, locus YNL322C, strain KRE1, stronger effect = lower value): 0.993 (inactive) and 0.907 (inactive)
normalized growth (S. cerevisiae deletion strains, locus YNR049C, strain mso1, stronger effect = lower value): 1.02 (inactive)
normalized growth (S. cerevisiae deletion strains, locus YNR052C, strain pop2, stronger effect = lower value): 0.962 (inactive)
normalized growth (S. cerevisiae deletion strains, locus YOL006C, strain TOP1, stronger effect = lower value): 0.611 (inactive)
normalized growth (S. cerevisiae deletion strains, locus YOL012C, strain htz1): 1.01 (inactive)
normalized growth (S. cerevisiae deletion strains, locus YOL147C, strain pex11, stronger effect = lower value): 0.991 (inactive)
normalized growth (S. cerevisiae deletion strains, locus YOR001W, strain rrp6, stronger effect = lower value): 0.938 (inactive)
normalized growth (S. cerevisiae deletion strains, locus YOR061W, strain CKA2, stronger effect = lower value): 0.967 (inactive)
normalized growth (S. cerevisiae deletion strains, locus YOR069W, strain VPS5, stronger effect = lower value): 0.987 (inactive)
normalized growth (S. cerevisiae deletion strains, locus YOR070C, strain gyp1, stronger effect = lower value): 1.01 (inactive)
normalized growth (S. cerevisiae deletion strains, locus YOR080W, strain dia2, stronger effect = lower value): 1.03 (inactive)
normalized growth (S. cerevisiae deletion strains, locus YOR083W, strain WHI5 (second series), stronger effect = lower value): 0.946 (inactive)
normalized growth (S. cerevisiae deletion strains, locus YOR083W, strain WHI5, stronger effect = lower value): 0.954 (inactive)
normalized growth (S. cerevisiae deletion strains, locus YOR106W, strain vam3, stronger effect = lower value): 0.561 (active)
normalized growth (S. cerevisiae deletion strains, locus YOR136W, strain idh2, stronger effect = lower value): 0.972 (inactive)
normalized growth (S. cerevisiae deletion strains, locus YOR144C, strain elg1, stronger effect = lower value): 0.974 (inactive)
normalized growth (S. cerevisiae deletion strains, locus YOR184W, strain ser1, stronger effect = lower value): 0.96 (inactive)
normalized growth (S. cerevisiae deletion strains, locus YOR231W, strain MKK1, stronger effect = lower value): 0.978 (inactive)
normalized growth (S. cerevisiae deletion strains, locus YOR265W, strain rbl2, stronger effect = lower value): 1.01 (inactive)
normalized growth (S. cerevisiae deletion strains, locus YOR270C, strain vph1, stronger effect = lower value): 0.737 (active)
normalized growth (S. cerevisiae deletion strains, locus YOR290C, strain snf2, stronger effect = lower value): 0.989 (inactive)
normalized growth (S. cerevisiae deletion strains, locus YOR316C, strain cot1, stronger effect = lower value): 0.965 (inactive)
normalized growth (S. cerevisiae deletion strains, locus YPL051W, strain arl3, stronger effect = lower value): 0.966 (inactive)
normalized growth (S. cerevisiae deletion strains, locus YPL055C, strain LGE1, stronger effect = lower value): 0.968 (inactive) and 0.953 (inactive)
normalized growth (S. cerevisiae deletion strains, locus YPL078C, strain atp4, stronger effect = lower value): 0.992 (inactive)
normalized growth (S. cerevisiae deletion strains, locus YPL106C, strain sse1, stronger effect = lower value): 0.911 (inactive)
normalized growth (S. cerevisiae deletion strains, locus YPL240C, strain hsp82, stronger effect = lower value): 1.03 (inactive)
normalized growth (S. cerevisiae deletion strains, locus YPL241C, strain CIN2, stronger effect = lower value): 0.996 (inactive) and 0.976 (inactive)
normalized growth (S. cerevisiae deletion strains, locus YPL256C, strain CLN2, stronger effect = lower value): 0.988 (inactive)
normalized growth (S. cerevisiae deletion strains, locus YPR119W, strain clb2, stronger effect = lower value): 0.982 (inactive)
normalized growth (S. cerevisiae deletion strains, locus YPR141C, strain kar3, stronger effect = lower value): 0.926 (inactive)
normalized growth (S. cerevisiae deletion strains, locus YPR163C, strain tif3, stronger effect = lower value): 0.979 (inactive)
normalized growth (S. cerevisiae deletion strains, locus YPR167C, strain met16, stronger effect = lower value): 0.981 (inactive)
normalized growth (S. cerevisiae deletion strains, strain wtn01, stronger effect = lower value): 0.981 (inactive)
normalized growth (S. cerevisiae strains, strain wild type, stronger effect = lower value): 0.979 (inactive)
